High-throughput results from PubChem.
Rce1 inh: blocks yeast Ras-converting enzyme; actives 0.27% (n = 290,000); calls only; AID 2563; yeast membranes, quenched prenylated peptide cleavage fluorescence; Q03530;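 active means fall in fluorescence gain of 50% or more versus controls, with final raw signal at or below 3038400; inconclusive means same 50% fall but final raw signal above 3038400; inactive means fall in fluorescence gain under 50%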
Rtt109 Vps75: blocks Candida albicans Rtt109/Vps75 acetyltransferase activity. actives 0.16% (n = 330,000). inhibition, % at 34.9 µM. purified Rtt109/Vps75, ThioGlo CoA-SH fluorescence, 4 h. AID 540336;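 active means inhibition of at least 50% in every replicate; inconclusive means best replicate reaches 50% inhibition but some replicates fall short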
ALR inh: human ALR oxidase inhibition via reduced H2O2 | purified ALR, DTT oxidation, H2O2 HRP-luminol luminescence | inhibition, % (test concentration not listed) | actives 3.8% (n = 290,000) | AID 485317;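 active means mean replicate inhibition above about 79%, with every replicate also reaching it, limit read from the data; inconclusive means only one of the two criteria met; inactive means mean below limit and not every replicate reaching it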
Efflux pump inh: antifungal efflux pump inhibition, Nile Red retention; actives 0.44% (n = 330,000); S. cerevisiae Candida pump triplex; inhibition, % at 10 µM;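 active means plate passing quality check with inhibition over a set limit, or well fluorescence over plate mean plus 4 SD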;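 further: Nile Red retained in pooled yeast measured as flow cytometry median fluorescence; higher means more Nile Red kept so more efflux inhibition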
HDAC3 inh: inhibitors of human histone deacetylase 3 | actives 0.15% (n = 320,000) | inhibition, % at 8.3 µM | recombinant HDAC3, fluorogenic peptide/trypsin coupled, fluorescence | O15379; in the data active means inhibition above about 26%, passing the limit was not always enough; inconclusive means no clear call, values can overlap the other calls
Target sequence (O15379 whole entry, looked up): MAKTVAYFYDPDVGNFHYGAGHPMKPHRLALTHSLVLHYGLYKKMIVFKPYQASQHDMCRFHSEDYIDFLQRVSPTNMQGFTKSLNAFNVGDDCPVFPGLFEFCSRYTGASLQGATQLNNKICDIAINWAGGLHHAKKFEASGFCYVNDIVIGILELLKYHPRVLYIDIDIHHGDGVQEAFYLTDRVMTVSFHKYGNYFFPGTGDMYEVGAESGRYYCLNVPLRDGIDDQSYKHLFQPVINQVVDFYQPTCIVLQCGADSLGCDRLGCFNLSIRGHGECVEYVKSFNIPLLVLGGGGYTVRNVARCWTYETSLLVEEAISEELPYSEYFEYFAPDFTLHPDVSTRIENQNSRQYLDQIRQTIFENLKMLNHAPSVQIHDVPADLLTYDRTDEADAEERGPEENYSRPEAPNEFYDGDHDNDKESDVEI
GRK2 inh: human GRK2 inhibition via aptamer displacement; P25098; bead flow cytometry, FAM-aptamer displacement from GRK2; inhibition of aptamer binding, % at 10 µM; actives 0.59% (n = 330,000); AID 488847;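 active means inhibition of aptamer binding above 40%, roughly 3 SD of noise, on plates passing a quality check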;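 further: median bead fluorescence of bound FAM aptamer so fluorescent compounds give negative values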
Large screens that a line does not name were inactive. Shown are actives, neighbours in structure and some others; about 4.5% of the full set was active somewhere.

CCCCc1cc(=O)oc2cc(OCC(=O)N3CCOCC3)ccc12	Rce1 inh active (no result: Rtt109 Vps75, ALR inh)
Cc1cc(-c2n[nH]c(=S)n2Cc2ccco2)n(C)n1	none
CS(=O)(=O)Nc1ccccc1C(=O)Nc1cccc(Cl)c1	Rce1 inh active
Cc1ccc(CNC(=O)CS(=O)Cc2nc(-c3ccccc3C)oc2C)cc1 (stereo not drawn)	none
c1ccc(Nc2c3c(nc4ccccc24)CCC3)cc1	none (no result: ALR inh)
CN(C)c1ccc(/C=C(/NC(=O)c2ccccc2Cl)C(=O)NCCN2CCOCC2)cc1	ALR inh 88.5
Cc1ccc2c(c1)C1(OCCCO1)C(=O)N2	none
CCOC(=O)CC(=O)CSc1nc2ccc(OC)cc2cc1C	none
O=C(NCCN1CCOCC1)/C(=C/c1ccc(Cl)cc1)NC(=O)c1ccccc1	none
CN1C=CC=C/C1=C1\SC(=S)N(c2ccccc2)C1=O	ALR inh 98.8
Cc1ccc(NS(=O)(=O)c2ccc(C)c(NC(=S)NCCN3CCOCC3)c2)c(C)c1	none (no result: Rce1 inh, ALR inh)
Cc1ccc(C2=NN(CC(=O)O)C(=O)CC2)cc1	none
COc1cc(/C=C2/C(=O)NN(c3ccc(C)c(Cl)c3)C2=O)cc([N+](=O)[O-])c1O	ALR inh 99
Cc1ccc(Sc2ccc(C(=O)N3CCOCC3)cc2[N+](=O)[O-])cc1	none
CCOc1cc([N+](=O)[O-])cc(/C=N/NC(=O)c2c(-c3ccccc3)noc2C)c1O	none
O=C(CSc1ncnc2ccccc12)Nc1cc(S(=O)(=O)N2CCCCC2)ccc1Cl	none
COCCn1c(SCC(=O)Nc2ccc(C(N)=O)cc2)nc2c([nH]c3ccccc32)c1=O	ALR inh 99.3
COc1ccc(C(=O)Nc2nncs2)cc1S(=O)(=O)N1CCOCC1	none
CCCn1c(NCc2cccc(OC)c2OC)nc2ccccc21	ALR inh 98 (no result: Rce1 inh, Rtt109 Vps75)
CC(C)(C)CC(C)(C)Nc1c(-c2ccc(O)cc2)nc2cnccn12	ALR inh 99.9
CC(C)(C)OC(=O)N1CCC[C@H]1C(=O)N/N=C/c1cccc2nccnc12	none (no result: Rtt109 Vps75)
CCC(=O)NC(c1cc(Cl)c2ccccc2c1O)C(C)C (stereo not drawn)	ALR inh 95 (no result: Rce1 inh)
CC(=O)OC(C)=O	none (no result: Rce1 inh)
CC(NC(=O)CCn1c(=S)[nH]c2ccsc2c1=O)c1ccccc1 (stereo not drawn)	ALR inh 94.7 (no result: Rce1 inh)
CCN(CC)CCCn1c2c(c(SCC(=O)Nc3nc4ccccc4s3)nc1=O)CCC2	ALR inh 98.7
CCN(CC)S(=O)(=O)c1ccc(N2CC(C(=O)NC3(C)CCS(=O)(=O)C3)CC2=O)cc1 (stereo not drawn)	none (no result: Rce1 inh)
O=C(CSCc1ccco1)c1cccs1	ALR inh 99.0, HDAC3 inh 91.5
Cc1sc2nc(CN3CCC(C)CC3)nc(Cl)c2c1C	ALR inh 97 (no result: Rtt109 Vps75)
COc1ccc(S(=O)(=O)N2CCCCC2)cc1C(=O)N1CCCCCC1	none (no result: ALR inh)
Nc1ccccc1Nc1ccccc1	ALR inh inconclusive
O=C(CNC(c1ccccc1)c1ccccc1)Nc1ccccc1Br	none
O=C(Cn1cnc([N+](=O)[O-])n1)c1ccc(O)c(O)c1	ALR inh 93.5
c1ccc(-c2nc(CSc3n[nH]c(-c4cccs4)n3)cs2)cc1	ALR inh 98
F[B-](F)(F)c1cc2ccccc2s1	none (no result: Rce1 inh, ALR inh, Efflux pump inh, HDAC3 inh, GRK2 inh)
Cc1ccc(S(=O)(=O)NNC(=O)c2ccc3ccccc3n2)cc1	ALR inh 88.3
COc1ccc2c(c1)c1ncn(CCN3CCCC3)c(=O)c1n2C	Rce1 inh active
O=C(CSc1nnc(CNC(=O)c2ccccc2)o1)Nc1ccc2c(c1)OCCO2	ALR inh 98.4
CCCN1CCC(Oc2cccc(C(=O)NCCc3ccccc3)c2)CC1	none
CSCCC(NS(=O)(=O)c1cccc(C(F)(F)F)c1)C(=O)Nc1ccccc1N1CCCC1 (stereo not drawn)	none
Cc1cccc(-c2nc(CS(=O)CC(=O)NC3CCCC(C)C3C)c(C)o2)c1 (stereo not drawn)	ALR inh 99 (no result: HDAC3 inh)
COCC(C)NC(=S)Nc1ccccc1[N+](=O)[O-] (stereo not drawn)	none (no result: ALR inh)
CN(C)c1ccc(/C=C/C(=O)c2ccc3c(c2)OCO3)cc1	ALR inh 98.9 (no result: Rce1 inh)
Cc1ccc(NC(=S)N2CC(C)OC(C)C2)cc1C (stereo not drawn)	none
COc1cccc(-n2ccnc2SCC(=O)Nc2cc(C)on2)c1	ALR inh 83.0
Cc1onc(-c2c(Cl)cccc2Cl)c1C(=O)N=C(N)N1CC(C)OC(C)C1 (stereo not drawn)	none
